Calls of active or inactive are those of the source. The calls were made as follows: active = hit-call score of the fitted dose curve at least 0.9, where 1 is the maximum; inactive = score below 0.9.
Columns and labels:
[1] = CCTE_Padilla_ZF_Score.General: CCTE's 144 Hour Post-fertilization zebrafish Assay Score for General Malformation, Padilla Lab (AID 2284411)
Method in brief: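 Wild-type zebrafish embryos were plated singly at 6-8 hpf in 10% Hanks' and exposed in sealed wells at 26C until rinsed on 5 dpf. At 6 dpf two blinded assessors scored mortality, hatching and malformations by stereomicroscopy; gain-of-signal versus DMSO.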

[2] = Tanguay_ZF_120hpf_AXIS: Oregon State University Tanguay Lab 120 Hour Post-fertilization zebrafish Assay for Axial Malformation (AID 2284398)
Method in brief: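 Dechorionated 5D wild-type zebrafish embryos exposed statically, one per well, from 6 to 120 hpf at 28C, 0.64% DMSO. Axial malformation scored as present/absent by brightfield microscopy at 120 hpf; dead embryos not scored.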

[3] = Tanguay_ZF_120hpf_MORT: Oregon State University Tanguay Lab 120 Hour Post-fertilization zebrafish Assay for Mortality (AID 2284399)
Method in brief: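 Dechorionated wild-type Tropical 5D zebrafish embryos, one per well from 6 hpf, static exposure to 120 hpf at 28C in sealed dark plates, 0.64% DMSO final. Mortality scored as binary by brightfield at 24 and 120 hpf.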

[4] = Tanguay_ZF_120hpf_EDEM: Oregon State University Tanguay Lab 120 Hour Post-fertilization zebrafish Assay for Edema Malformation (AID 2284400)
Method in brief: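 Dechorionated Tropical 5D wild-type embryos, one per well, statically exposed from 6 to 120 hpf at 28C in 0.64% DMSO. Edema scored present/absent by brightfield microscopy at 120 hpf; dead embryos not scored; fit versus DMSO.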

[5] = Tanguay_ZF_120hpf_BRN: Oregon State University Tanguay Lab 120 Hour Post-fertilization zebrafish Assay for Brain Region Malformation (AID 2284402)
Method in brief: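 Dechorionated wild-type Tropical 5D zebrafish embryos exposed statically from 6 to 120 hpf at 28C, one per well, 0.64% DMSO final. Brain malformation scored at 120 hpf by brightfield as present/absent; dead embryos not scored.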

[6] = Tanguay_ZF_120hpf_TCHR: Oregon State University Tanguay Lab 120 Hour Post-fertilization zebrafish Assay for Touch Responsive (AID 2284403)
Method in brief: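 Dechorionated Tropical 5D wild-type zebrafish embryos, one per well from 6 hpf, were statically exposed to 120 hpf at 28 °C (0.64% DMSO). Touch response was scored present/absent at 120 hpf and not scored in dead larvae.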

[7] = Tanguay_ZF_120hpf_ANY: Oregon State University Tanguay Lab 120 Hour Post-fertilization zebrafish Assay for Any Mortality and Malformation (AID 2284404)
Method in brief: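 Dechorionated Tropical 5D wild-type embryos, one per well from 6 hpf, static exposure in sealed, dark plates at 28C until 120 hpf, 0.64% DMSO final. Brightfield scoring of mortality and malformations as binary presence/absence, pooling 13 morphology endpoints.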

[8] = CCTE_Padilla_ZF_Score.Craniofacial: CCTE's 144 Hour Post-fertilization zebrafish Assay Score for Craniofacial Malformation, Padilla Lab (AID 2284405)
Method in brief: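 Wild-type zebrafish embryos (with chorions), one per well in 10% Hanks', were dosed at 6–8 hpf in sealed plates and kept at 26C. They were rinsed at 5 dpf. At 6 dpf two blinded assessors scored craniofacial malformations by brightfield stereomicroscopy.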

[9] = CCTE_Padilla_ZF_Score.Edema: CCTE's 144 Hour Post-fertilization zebrafish Assay Score for Edema Malformation, Padilla Lab (AID 2284406)
Method in brief: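 Wild-type zebrafish embryos, one per well in Hanks' solution, dosed at 6-8 hpf, sealed and reared at 26C on a 14:10 h cycle; rinsed on 5 dpf. At 6 dpf, blinded assessors scored edema by stereomicroscopy.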

[10] = CCTE_Padilla_ZF_Score.Spine: CCTE's 144 Hour Post-fertilization zebrafish Assay Score for Spine Malformation, Padilla Lab (AID 2284407)
Method in brief: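 Wild-type zebrafish embryos, one per well in Hanks' solution, dosed at 6–8 hpf in sealed plates at 26C, 14:10 h light:dark; rinsed at 5 dpf. Two blinded assessors scored spinal defects by stereomicroscopy at 6 dpf; fitted versus DMSO.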

[11] = CCTE_Padilla_ZF_Score.Swim_bladder: CCTE's 144 Hour Post-fertilization zebrafish Assay Score for Swim Bladder Malformation, Padilla Lab (AID 2284408)
Method in brief: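 Wild-type zebrafish embryos, one per well in 10% Hanks', dosed at 6–8 hpf, sealed, reared at 26C and rinsed at 5 dpf. Blinded assessors scored uninflated swim bladder by stereomicroscopy at 6 dpf, relative to DMSO.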

[12] = CCTE_Padilla_ZF_Score.Position: CCTE's 144 Hour Post-fertilization zebrafish Assay Score for Position, Padilla Lab (AID 2284409)
Method in brief: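 Wild-type zebrafish embryos (with chorions) exposed singly from 6–8 hpf in sealed wells of Hanks' solution at 26C, rinsed at 5 dpf. At 6 dpf, blinded assessors scored abnormal water-column position by brightfield stereomicroscopy, relative to DMSO.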

[13] = CCTE_Padilla_ZF_Score.Living: CCTE's 144 Hour Post-fertilization zebrafish Assay Score for Viability, Padilla Lab (AID 2284410);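 also: larval death at 6 dpf judged by absent heartbeat or coagulation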
Method in brief: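 Wild-type zebrafish embryos were exposed singly from 6–8 hpf in sealed wells of Hanks' solution at 26C, then rinsed at 5 dpf. At 6 dpf, blinded assessors scored mortality (no heartbeat or coagulation) by stereomicroscopy, fitted against DMSO.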

[14] = CCTE_Padilla_ZF_Score.Tail: CCTE's 144 Hour Post-fertilization zebrafish Assay Score for Tail Malformation, Padilla Lab (AID 2284414)
Method in brief: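 Wild-type zebrafish embryos, one per well in 200 uL 10% Hanks', dosed at 6-8 hpf, sealed, and kept at 26 C on a 14:10 h light cycle. Chemical was rinsed out at 5 dpf. Blinded brightfield scoring of tail defects followed at 6 dpf.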

[15] = CCTE_Padilla_ZF_Score.Blood_pooling: CCTE's 144 Hour Post-fertilization zebrafish Assay Score for Blood Pooling, Padilla Lab (AID 2284415)
Method in brief: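 Wild-type outbred zebrafish embryos, one per well in 10% Hanks', exposed from 6–8 hpf in sealed plates at 26C on 14:10 h light:dark, rinsed at 5 dpf. Blinded stereomicroscope scoring of blood pooling at 6 dpf; gain-of-signal versus DMSO.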

[16] = CCTE_Padilla_ZF_Score.Any: CCTE's 144 Hour Post-fertilization zebrafish Assay Score for Any Mortality or Malformation, Padilla Lab (AID 2284416)
Method in brief: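 Wild-type zebrafish embryos with chorions, one per well in 10% Hanks' from 6–8 hpf, dosed in sealed plates at 26 C, 14:10 h light:dark; rinsed at 5 dpf; blinded scoring at 6 dpf for death or malformation, versus DMSO.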

[17] = tested on: SRY-box transcription factor 17 (SOX17) Protein Expression, Deisenroth Lab, SOX17 (gene 64321); experiment: CCTE_Deisenroth_DEVTOX-GLR_Endo_SOX17: CCTE's DevTox GLR-Endo Assay Evaluation of SRY-box transcription factor 17 (SOX17) Protein Expression, Deisenroth Lab (AID 2284413)
Method in brief: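 Endpoint: % change in SOX17+ fraction (SOX17+ cells / cell count) vs 0.2% DMSO solvent control. RUES2-GLR reporter cells, 48 h endoderm differentiation, two doses at 24 h intervals, high-content fluorescence imaging, 5 fields/well.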

[18] = tested on: Brachyury (BRA) Protein Expression, TBXT (gene 6862); experiment: CCTE_Deisenroth_DEVTOX-GLR_Endo_BRA: CCTE's DevTox GLR-Endo Assay Evaluation of Brachyury (BRA) Protein Expression, Deisenroth Lab (AID 2284417)
Method in brief: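 RUES2-GLR human pluripotent cells, seeded 24 h, then differentiated 48 h in defined media with two chemical exposures 24 h apart (10-point series, 1 nM - 200 uM). Fixed, nuclear-stained, imaged; endpoint is percent BRA+ cells minus 0.2% DMSO control.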

[19] = CCTE_Deisenroth_DEVTOX-GLR_Endo_CellCount: Viability Assessment in CCTE's DevTox GLR-Endo Assay, Deisenroth Lab (AID 2284420)
Method in brief: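 RUES2-GLR pluripotent cells seeded 24 h, then differentiated 48 h in defined media with two chemical exposures 24 h apart. Nuclei counted by high-content imaging; 10-point 1 nM–200 uM series; percent change versus 0.2% DMSO.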

[20] = tested on: SRY-box transcription factor 2 (SOX2) Protein Expression, Deisenroth Lab, SOX2 (gene 6657); experiment: CCTE_Deisenroth_DEVTOX-GLR_Pluri_SOX2: CCTE's DevTox GLR-Pluri Assay Evaluation of SRY-box transcription factor 2 (SOX2) Protein Expression, Deisenroth Lab (AID 2284428)
Method in brief: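 RUES2-GLR human pluripotent cells, two exposures 24 h apart over 48 h differentiation; 10-point series 1 nM - 200 uM. High-content imaging gives SOX2+ cells divided by cell count, reported as percent change versus 0.2% DMSO.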

C=CCCCCCCCCC=O
outcome [1]: inactive

C=CC(=O)NC(C)(C)C
outcome [1]: inactive

c1ccc2c(c1)[nH]c1ccccc12
outcome [1]: inactive

C=CC(=O)OCCCCCCOC(=O)C=C
outcome [1]: inactive

C[N+](C)(C)CCCNS(=O)(=O)C(F)(F)C(F)(F)C(F)(F)C(F)(F)C(F)(F)C(F)(F)C(F)(F)C(F)(F)F
outcome [2]: inactive
outcome [3]: inactive
AC50 [4]: 67.1 µM (active)
outcome [5]: inactive
outcome [6]: inactive
AC50 [7]: 80 µM (active)
outcome [8]: inactive
outcome [9]: inactive
outcome [10]: inactive
outcome [11]: inactive
outcome [12]: inactive
AC50 [13]: 50.1 µM (active)
outcome [1]: inactive
outcome [14]: inactive
outcome [15]: inactive
AC50 [16]: 26.2 µM (active)

C=CC(=O)OCCCCCCCC(C)C
outcome [1]: inactive

CCCCCCCO
outcome [1]: inactive

CCCCCCC=O
outcome [1]: inactive

O=C(O)C(F)(F)C(F)(F)C(F)(F)C(F)(F)C(=O)O
outcome [2]: inactive
outcome [3]: inactive
outcome [4]: inactive
outcome [5]: inactive
outcome [6]: inactive
outcome [7]: inactive
outcome [8]: inactive
outcome [9]: inactive
outcome [10]: inactive
outcome [11]: inactive
outcome [12]: inactive
outcome [13]: inactive
outcome [1]: inactive
outcome [14]: inactive
outcome [15]: inactive
outcome [16]: inactive

c1ccc2sc(SSN3CCOCC3)nc2c1
outcome [1]: inactive

COc1ccc(C(=O)c2ccccc2)c(O)c1
AC50 [1]: 7.03 µM (active)

CC1(C)[C@@H]2CC[C@@]1(C)C(=O)C2
outcome [17]: inactive
outcome [18]: inactive
outcome [19]: inactive
outcome [20]: inactive

CCCCCCOC(=O)CCCCC(=O)OCCCCCC
outcome [1]: inactive
